# Sampled rows, rich in hits. Any-hit rate of the full collection: about 15%.
# HCMV antiviral = blocks human cytomegalovirus replication | HFF cells, HCMV-luciferase reporter, 72 h; hits give low values | activity change, negative = inhibition, % at 57.5 µM | 410,000 tested, 4.5% active | AID 1259415; in the data active = activity change below about -60%; inconclusive = no clear call, values can overlap the other calls; inactive = above about -39%; note: % is set by controls: 0 for no effect and ±100 for the full control effect
#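 Cell-based, HFFs, 1000 cells/well, 16 h 37C; cpds in DMSO + HCMV-luc, MOI 1 PFU/cell; 72 h 37C; OneGlo luminescence after 5 min RT; norm. to buffer vs Salinomycin 10uM.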
# Pf growth 96h = P. falciparum growth inhibition at 96 hours; P. falciparum luciferase reporter growth, 96 h; Potency, µM (doses to about 28.7 µM), without a hit: at the top dose activity change, negative = inhibition, hits mostly inhibitors; 320,000 tested, 6.9% active; note: potency is the fitted concentration of half-maximal effect; % is set by controls: 0 for no effect and ±100 for the full control effect
#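 Readout is luminescence from an integrated firefly luciferase in P. falciparum. Red cells, 2% hematocrit and 0.05% parasitemia final, were cultured with compound through two parasite generations (96 hours) at 37 C, 5% CO2.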
# Pf growth 48h = inhibits P. falciparum growth in the first generation, 48 h; Potency, µM (titrated, usually from 28.7 µM), without a hit: at the top dose activity change, negative = inhibition, actives largely listed as inhibitors; P. falciparum luciferase growth in erythrocytes, 48 h; AID 504832; 310,000 tested, 5.9% active; note: potency is the fitted concentration of half-maximal effect; % is set by controls: 0 for no effect and ±100 for the full control effect
#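 A one-generation exposure of luciferase-tagged malaria parasites in RPMI 1640/Albumax erythrocyte culture, 37 C and 5% CO2. Inhibition is inferred from decreased luminescence after adding detection reagent.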
# HCV inh = inhibitors of hepatitis C virus infection; Huh7.5.1 HCVcc-Cre infection, luciferase reporter, 44 h; Potency, µM (titrated, usually from 41.8 µM), inactives show at the top dose activity change, negative = inhibition, hits mostly inhibitors; 340,000 tested, 3.4% active; AID 651820; note: potency is the fitted concentration of half-maximal effect; % is set by controls: 0 for no effect and ±100 for the full control effect
#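 A cell-based infection assay in which seeded cells (1,000 per well) receive test compound after 4 h, are inoculated with HCVcc-Cre at approximately 0.5 moi, and are incubated 44 h before luminescence detection.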
# Sm TGR inh = S. mansoni TGR enzyme inhibition; Potency, µM (doses to about 114 µM), for inactives: at the top dose activity change, negative = inhibition, hits mostly inhibitors; purified TGR, DTNB reduction, TNB absorbance 405 nm; 360,000 tested, 3% active; Q962Y6; note: potency is the fitted concentration of half-maximal effect; % is set by controls: 0 for no effect and ±100 for the full control effect; nearly all actives have a fitted effect of over 60% in size
#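 First, TGR (20 nM dispensed) and NADPH were mixed with compound. Second, a 15 min room-temperature incubation followed. Third, further NADPH and then DTNB were added to start the reaction. Finally, TNB absorbance was monitored kinetically.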
# SARS PLP yeast = blocks SARS-CoV papain-like protease in a yeast assay; S. cerevisiae expressing SARS-CoV PLpro, growth rescue; Potency, µM (titrated, usually from 32.9 µM), for inactives: top-dose activity, positive = growth rescue, actives largely listed as activators; 330,000 tested, 0.19% active; calls by dose curve; note: potency is the fitted concentration of half-maximal effect; 0% is about no effect; nearly all actives have a fitted effect of over 55% in size
# Numbers without * were called inactive; i = inactive; u = inconclusive; x = no result given; [ ] = remark or other dose. Unless noted, calls come from the whole dose curve; as a rule, active = well fitted curve in the direction sought with a large enough effect; inconclusive = small, poorly fitted or top-dose-only effect, or another doubt; inactive = no such curve, though single readings can be large; an effect the other way counts as inactive or inconclusive.
SMILES,HCMV antiviral,Pf growth 96h,Pf growth 48h,HCV inh,Sm TGR inh,SARS PLP yeast
Cc1nc(-c2ccccc2)cc(=O)[nH]1,-5,15%,52%,10%,2%,-7%
O=C(NN=C1CCCC1)c1ccc(O)cc1O,1,13µM*,-10%,4%,-19%,-4%
CCOC(=O)C1=CCN(S(C)(=O)=O)C1c1ccc(C)cc1 (stereo not given),-1,x,x,x,x,x
CC[C@@]12CCCN3CCc4c(n(c5ccccc45)[C@](O)(C(=O)OC)C1)C32 (stereo not given in full),x,u,-19%,x,x,x
CCNc1nnc(SCC(=O)N2c3ccccc3NC(=O)CC2C)s1 (stereo not given),-5,u,-21%,21%,-1%,-4%
O=c1[nH]cnc2c1ncn2C1OC(CO)CC1F (stereo not given),6,x,x,x,x,x
O=C(CSc1ccc([N+](=O)[O-])cn1)Nc1nccs1,-33,u,u,9%,-2%,u
CCN1CCN(CCCNC(=O)c2cc3c(=O)[nH]c4ccccc4c3s2)CC1,-18,10µM*,x,u,-19%,6%[6.58 µM]
O=C1CC(c2ccco2)CC(O)=C1C=NCCN1CCNCC1 (stereo not given),65,-10%,-4%,16%,40µM*,3%
OCCC1CN(Cc2ccon2)CCN1CCc1ccccc1 (stereo not given),-25,13µM*,0%,-1%,4%,-1%
CC(=O)N=c1scc(-c2ccccc2)n1-c1cccc(O)c1,-92*,-3%,-19%,u,4%,1%
COc1ccc(OCc2cc(/C=N\NC(=O)c3ccccc3)ccc2OC)cc1,u,u,-27%,u,1%,-3%
Cc1c(C(=O)Nc2ccc(-c3nnc4n3CCCCC4)cc2)oc2ccc(Br)cc12,u,11%,25%,11µM*,-7%,-8%
COc1ccc(C(=O)Nc2cc(C)cc(C)c2)cc1S(=O)(=O)N1CCOCC1,-24,15%,-8%,u,-1%,3%
NC1=CC(=O)C(=O)c2ccccc21,-64*,x,x,u,x,x
CCc1c(C)nc2ncnn2c1N1CCCC(C(=O)NCCc2ccc(OC)cc2)C1 (stereo not given),-68*,0%,u,u,-1%,17%
CCOC(=O)/C(C#N)=C\c1ccc(CC)s1,-33,16%,17%,-9%,-10%,-4%
Cc1cc(C)c(C)c(S(=O)(=O)N2CCN(C(=O)c3ccccc3OCc3c(C)noc3C)CC2)c1C,-7,13µM*,10µM*,u,-1%,-2%
COc1ccc(N(Cc2nc3ccccc3[nH]2)Cc2nnnn2-c2c(C)cccc2C)cc1,28,x,x,x,x,x
CCc1ccc(OC(=O)c2cccnc2)cc1,-36,u,-1%,10%,u,1%
CCN(CC)C(=O)C1CCN(Cc2cn(C)nc2-c2ccc(Oc3ccccc3)cc2)CC1,-17,-26%,7.4µM*,-1%,6%,1%
COc1ccc(OCC(=O)Nc2cc(OC)ccc2N2CCCCC2)cc1,17,42%,12µM*,u,11%,0%
CN(C)/C=C/C(=O)c1nnn(C2CCCCC2)c1NC1CCCCC1,-13,x,5.2µM*,-27%,-21%,0%
NC(=O)C1CCN(C(=S)NCCc2ccccc2)CC1,1,i,-2%,19%,0%,0%
Cc1ccc(OCC(=O)NCCO)cc1C,-39,1.3µM*,x,24%,0%,1%
Nc1nc(SCc2c(Cl)cccc2Cl)n[nH]1,-4,1.3µM*,x,11%,2%,2%
Cc1cccc(NC(=O)c2nc[nH]c2C(=O)N[C@@H](Cc2ccccc2)C(=O)OC(C)(C)C)c1,u,12µM*,u,u,-1%,-1%

# Screening data: PubChem, National Center for Advancing Translational Sciences (NCATS)
